Hits are enriched below; roughly 27% of the tested compounds scored in any of these assays.
Cav32 inh = blocks human Cav3.2 T-type calcium channel; AID 449739; Cav3.2-expressing cells, Fluo-4 calcium fluorescence FDSS; hits give low values; B-score at 10 µM; 100,000 compounds, 4% hits; O95180;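 active means single-dose well whose peak fluorescence ratio is a statistical outlier from its plate by either plate-standardised score or position-corrected B-score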
CYP2C9 act = CYP2C9 (human) activation | P11712 | recombinant CYP2C9, luciferin-H conversion, luminescence; hits give high values; factor 1 = untreated enzyme, 0 = blocked | activation factor at 5 µM | 96,000 compounds, 1.4% hits | AID 1024;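 active means activation factor of 2 or more for CYP2C9 at a 5 µM dose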;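 further: 0 = sulfaphenazole-blocked wells and 1 = vehicle-only wells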
CYP2C9 inhib = inhibitors of human CYP2C9; P11712; CYP2C9 Supersomes, luciferin-H conversion, luminescence; inhibition, % at 5 µM; 96,000 compounds, 20% hits; AID 777;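 active means blocking of liver enzyme CYP2C9 beyond about 50% at 5 µM, limit read from the data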
CYP2C19 act = increases human CYP2C19 enzyme activity | AID 1025 | 96,000 tested, under 10 active | recombinant CYP2C19, luciferin-H EGE luminescence; hits give high values; 0 = fully inhibited enzyme, 1 = untreated enzyme | P33261 | activation factor at 5 µM;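 active means activation factor of at least 2 at 5 µM in the primary screen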;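 further: 0 = wells with 2.5 mM tranylcypromine and 1 = vehicle-only wells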
Target sequence (P33261 whole entry, looked up): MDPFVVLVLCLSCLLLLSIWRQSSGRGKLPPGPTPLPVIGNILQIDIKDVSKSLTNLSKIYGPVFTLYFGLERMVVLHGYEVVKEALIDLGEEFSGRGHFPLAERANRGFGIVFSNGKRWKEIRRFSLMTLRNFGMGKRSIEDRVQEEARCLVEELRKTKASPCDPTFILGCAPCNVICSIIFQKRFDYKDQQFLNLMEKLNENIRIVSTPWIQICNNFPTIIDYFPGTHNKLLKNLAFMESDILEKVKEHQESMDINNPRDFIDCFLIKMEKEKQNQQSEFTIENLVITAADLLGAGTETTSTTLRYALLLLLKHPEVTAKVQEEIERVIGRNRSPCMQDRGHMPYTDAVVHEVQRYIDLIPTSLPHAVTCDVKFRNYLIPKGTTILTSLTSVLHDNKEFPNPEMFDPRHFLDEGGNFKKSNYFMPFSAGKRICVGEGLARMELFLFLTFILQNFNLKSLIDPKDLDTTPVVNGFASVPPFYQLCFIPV
CYP2C19 inh = human CYP2C19 inhibition; inhibition, % at 5 µM; CYP2C19 Supersomes, luciferin-H EGE luminescence, 30 min; P33261; 96,000 compounds, 21% hits; AID 778;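 active means CYP2C19 inhibition above a set limit at 5 µM in the primary screen, cut at about 50% in these data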;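 further: plate controls were negative control wells for no effect and 2.5 mM tranylcypromine positive control for full effect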
The depositor's hits bear a star; x = not tested or not shown.

SMILES	Cav32 inh	CYP2C9 act	CYP2C9 inhib	CYP2C19 act	CYP2C19 inh
CC1C/C(=C/c2cccn2C)C(=O)/C(=C/c2cccn2C)C1 (stereo unspecified)	-13.7*	1	1.0	1	3.9
O=C(OCn1ncc(Cl)c(Cl)c1=O)c1ccc(C(F)(F)F)cc1	1.58	0.8	22.5	0.2	83.1*
CCOc1ccc(S(=O)(=O)NCc2ccco2)c2ccccc12	-1.78	1.1	-13.6	0.4	63.6*
Cc1ccccc1CSc1nc2n(n1)C(c1cccs1)C1=C(CCCC1=O)N2 (stereo unspecified)	-0.892	0.4	58.3*	0.8	16.8
CCOc1ccccc1N(CC(=O)OC)S(C)(=O)=O	-0.025	0.9	8.1	0.7	27.8
CCC(C)n1c(SCC(=O)Nc2cc(C)on2)nc2ccccc2c1=O (stereo unspecified)	-2.01	0.5	52.2*	0.4	61.6*
CCOc1ccc(-c2nc(C#N)c(N3CCCCCC3)o2)cc1	0.537	0.2	76.1*	1.1	-5.8
Cc1ccc(CN2CCNC(=O)C2CC(=O)O)o1 (stereo unspecified)	-0.941	1.1	-11.4	1.1	-8.6
CCc1ccc(C2C(C#N)=C(N)SC(N)=C2C#N)s1	-3.28	0.2	75.7*	0.5	49.1
c1ccc(-c2nc(CSc3n[nH]c(-c4cccs4)n3)cs2)cc1	-5.05	0.7	32.6	0.4	60.2*
CCOc1ccccc1C(=O)NCC(=O)OCC(=O)c1ccc2c(c1)OCCO2	-0.267	1.7	-68.5	1	-4.7
Cc1cccc2c(=O)cc(C)n(CC(=O)N3CCCCC3)c12	0.28	0.8	23.7	0.1	87.9*
C=CCn1c(CSc2nc3ccccc3s2)nnc1SCC(=O)NCc1ccccc1	-4.31*	0.5	50.1*	0.6	38.1
CC(=O)Nc1ccc(S(=O)(=O)NC(CC(=O)NCCCN2CCOCC2)C(C)C)cc1 (stereo unspecified)	1.25	1	-3.7	1.1	-5.2
CCN(CC)S(=O)(=O)c1ccc(C2CNC(=O)C2)cc1 (stereo unspecified)	1.29	0.9	10.0	1.2	-19.1
CN(C)c1ccc(P(=O)(OC2CCCCC2)C(O)c2cccnc2)cc1 (stereo unspecified)	0.108	0.9	10.2	0.6	40.5
O=S(=O)(c1ccc2c(c1)OCCCO2)N1CCNCC1	0.669	1.1	-10.9	1.1	-6.0
COc1ccc(Cc2nnc(SCC(=O)Nc3nc(C)cs3)o2)cc1	-0.422	0.9	6.3	0.9	6.9
CC1CN=C(N(C(=O)Nc2ccccc2)c2ccc(F)cc2)S1 (stereo unspecified)	-1.19	0.2	76.1*	0.2	75.9*
Fc1ccc(C(c2nnnn2Cc2cccs2)N2CCN(c3ccccc3)CC2)cc1 (stereo unspecified)	-5.82*	x	x	x	x
CCn1nc(NC(=O)c2ccncc2)c2cc3ccccc3nc21	0.198	0.3	67.0*	0.3	69.6*
CCc1ccccc1N(C(=O)CCC(=O)Nc1cc(C)on1)C(C(=O)NC1CCCC1)c1ccco1 (stereo unspecified)	-2.3	0.4	57.7*	0.3	74.7*
CCOc1ccc(N(CC(=O)NCCCOC)S(C)(=O)=O)cc1	0.666	1.1	-10.3	0.9	9.6
O=C(Nc1cccnc1)Nc1ccccc1Cl	-0.129	1.1	-9.7	1	-3.5
O=C(CSc1c[nH]c2ccccc12)NCc1ccc2c(c1)OCO2	0.345	0	95.5*	0	100.4*
SMILES	Cav32 inh	CYP2C9 act	CYP2C9 inhib	CYP2C19 act	CYP2C19 inh
COC(C[C@H]1O[C@@H]1C(=O)[C@H](C)OCc1ccccc1)OC	0.924	x	x	x	x
CC(=O)c1ccc(OCC(O)CN2C(C)(C)CC(O)CC2(C)C)cc1 (stereo unspecified)	0.192	0.6	37.7	0.9	12.5
Cc1ccc(C(=O)c2c(C)oc3c2C(=O)C(=O)c2ccccc2-3)cc1	-3.87	0.4	56.3*	0.4	62.8*
O=C(CCN1CCCCC1)Nc1cccc(Cl)c1	0.163	1.1	-7.2	1	1.9
CCOC(=O)c1ccc2nc3c(cc2c1)CCS3	-0.0519	0.5	46.6	1	3.7
C#CCNC(=O)C1=C[C@H](c2ccc(C(F)(F)F)cc2)C[C@H](OCCCCO)O1	-0.152	x	x	x	x
O=[N+]([O-])c1ccc(N2CCN(S(=O)(=O)Cc3ccccc3)CC2)cc1N1CCOCC1	1.63	0.5	53.4*	0.4	56.4*
COCCn1c(C)cc(C(=O)CSc2nnc3ccccn23)c1C	0.281	1	3.1	0.3	70.6*
Clc1ccc(-c2n[nH]c3c2CCC3)cc1Cl	-0.931	0.6	37.6	0.9	12.7
COc1ccc(NC(=O)Cn2nc(C(F)(F)F)c3c2CCCC3)cc1OC	0.00165	x	x	x	x
CCN1CCn2c3c(c4cc(C)ccc42)CCCC31 (stereo unspecified)	-0.169	0.5	51.6*	0.5	53.8*
CCOC(=O)N1CCC(NC(=O)c2ccc3c(c2)sc2nc(-c4ccc(OC)cc4)cn23)CC1	x	0.9	14.3	0.9	14.3
O=C(Cc1cc(=O)[nH]c(=O)[nH]1)NCCN1CCOCC1	-0.295	x	x	x	x

Source: PubChem (several laboratories)
